Experiment [1] can be described thus: NCI Yeast Anticancer Drug Screen. Data for the rad50 strain (AID 155).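 Note: 0% = growth of vehicle-only cultures of the same strain.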 Particulars: S. cerevisiae rad50 strain growth inhibition, active compounds read high; at 50.0 µM unless noted. A digest of the protocol:
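Inhibition values express reduced yeast growth in compound-treated cultures relative to vehicle-treated controls.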

Experiment [2] in a line: NCI Yeast Anticancer Drug Screen. Data for the mec2-1 strain (AID 157). Particulars: S. cerevisiae mec2-1 strain, active compounds read high; at 50.0 µM unless noted. A digest of the protocol: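 Each compound was tested on mec2-1 yeast, a strain altered in DNA damage repair or cell cycle control. Growth inhibition is reported relative to vehicle.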
Experiment [3] in a line: NCI Yeast Anticancer Drug Screen. Data for the sgs1 mgt1 strain (AID 161).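 Note: 0% = growth of cultures given vehicle only.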 Particulars: S. cerevisiae sgs1 mgt1 strain, active compounds read high; at 50.0 µM unless noted. A digest of the protocol:
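Read-out: growth inhibition vs vehicle controls. Cells: mutant yeast strain deficient in DNA damage repair.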

Experiment [4] is described as follows: NCI Yeast Anticancer Drug Screen. Data for the cln2 rad14 strain (AID 165).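 Note: 0% = growth equal to vehicle treated cultures.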 Particulars: S. cerevisiae cln2 rad14 strain, active compounds read high; at 50.0 µM unless noted. In a few lines:
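Test compounds were added to cln2 rad14 yeast cultures; inhibition of growth was then determined by comparison with vehicle treatment.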

Experiment [5] can be described thus: NCI Yeast Anticancer Drug Screen. Data for the bub3 strain (AID 167). Conditions: S. cerevisiae bub3 mutant strain, active compounds read high; at 50.0 µM unless noted. A digest of the protocol:
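Steps: expose the mutant yeast strain to compound; grow alongside vehicle-treated cultures; measure growth; express inhibition against the vehicle cultures.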

A short description of experiment [6]: NCI Yeast Anticancer Drug Screen. Data for the mlh1 rad18 strain (AID 175). Particulars: S. cerevisiae mlh1 rad18 strain growth inhibition, active compounds read high; at 50.0 µM unless noted. A digest of the protocol: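 Inhibition values reflect reduced growth of mutant yeast versus vehicle-treated controls following compound exposure; the mutations affect DNA damage repair.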

Structures are written as SMILES. About 79,000 compounds went through this panel and 15% of them were active in at least one assay; those are over-represented in the sample as a whole. Unmarked numbers belong to inactive results. Activity calls are given as the source filed them. Cut-off read from the data, not from the text of the source: active = growth inhibition above about 70%; inactive = the rest.

As for `Nc1ncnc2c1ncn2CC(O)CN(CCO)CCO` (stereo not given), the growth inhibition in experiment [1] is 13.1%; in experiment [2] it was 7.95%; in experiment [3] it was -3.7%; in experiment [4], 8.2%; in experiment [5], -10.8%; in experiment [6], 18.6%.
Consider `CCCCCCC(O)C[N+](=O)[O-]` (stereo not given), for which the growth inhibition in experiment [1] is 0.3%; in experiment [2], -28.9%; in experiment [3], -11.8%; in experiment [4] it was -5%; in experiment [5], -2.75%; in experiment [6], -3.9%.
On to `N#CC(C(=O)CCC(=O)C(C#N)c1ccccc1)c1ccccc1` (stereo not given), for which the growth inhibition was -26.4% in experiment [1]; -14.8% in experiment [2]; 1.2% in experiment [3]; 5.9% in experiment [4]; 6.45% in experiment [5]; -6.4% in experiment [6].
Regarding `CCCCCCCC[n+]1ccc(C#N)cc1`, the growth inhibition in experiment [1] was 11.7%; in experiment [2] it was 4%; in experiment [3], 14.3%; in experiment [4], 15.9%; in experiment [5] it was 5.65%; in experiment [6], 19%.
On to `CC(C)COC(=O)C(CC(C)C)NC(=O)C(C)O` (stereo not given), for which the growth inhibition in experiment [1] is 5.95%; in experiment [2], -17.4%; in experiment [3] it was -13.3%; in experiment [4] it was 10.8%; in experiment [5] it was -14.7%; in experiment [6], 6.6%.
With `CCCOC(=O)N(C)c1ccccc1`, the growth inhibition is 17.8% in experiment [1]; -10.3% in experiment [2]; 2.95% in experiment [3]; -32.3% in experiment [4]; -22.6% in experiment [5]; -2.1% in experiment [6].
Consider `Fc1cccc2c(SCc3ccc(Cl)cc3Cl)cnnc12`, for which the growth inhibition is -0.9% in experiment [1]; -1.25% in experiment [2]; 3.25% in experiment [3]; -44.5% in experiment [4]; 13.8% in experiment [5]; 2.85% in experiment [6].
Consider `O=C(O)c1cc(C(=O)O)cc(C(=O)O)c1`, for which the growth inhibition is -1.55% in experiment [1]; -16.2% in experiment [2]; -8.1% in experiment [3]; -56.9% in experiment [4]; -3.05% in experiment [5]; -30.1% in experiment [6].
As to `CN(C)C(=S)Oc1c([N+](=O)[O-])cc([N+](=O)[O-])cc1C(C)(C)C`, the growth inhibition in experiment [1] is 94% (active); in experiment [2], 89.9% (active); in experiment [3], 93.8% (active); in experiment [4], 78% (active); in experiment [5] it was 92.6% (active); in experiment [6], 95% (active).
With `NC(=O)N/N=C(/Cc1nc2ccc(C(=O)c3ccccc3)cc2[nH]c1=O)C(=O)Nc1ccc(C(F)(F)F)cc1[N+](=O)[O-]`, the growth inhibition in experiment [1] was -7.85%; in experiment [2], 7.35%; in experiment [3] it was -7.85%; in experiment [4], 0.8%; in experiment [5], -33.6%; in experiment [6], 5.05%.
As to `Cc1ccc(C)c(NC(=O)c2cccc(C(=O)Nc3cc(C)ccc3C)c2)c1`, the growth inhibition in experiment [1] is -13.1%; in experiment [2] it was 0.45%; in experiment [3] it was -4.3%; in experiment [4] it was 8.05%; in experiment [5], 7.95%; in experiment [6], 7%.
`COc1ccc(NC(=O)Nc2ccc(F)cc2)c(OC)c1`: the growth inhibition in experiment [1] was 16.1%; in experiment [2] it was 4.9%; in experiment [3], 10.9%; in experiment [4] it was 13.9%; in experiment [5], 24.2%; in experiment [6] it was 7.45%.
With `CC(C)CNC(=O)c1ccccc1Cl`, the growth inhibition in experiment [1] was -22.9%; in experiment [2], 20.1%; in experiment [3], -5.4%; in experiment [4], -32.4%; in experiment [5] it was 2.55%; in experiment [6] it was -11.1%.
`O=C(O)C1Cc2c([nH]c3ccccc23)CN1` (stereo not given): the growth inhibition in experiment [1] was 8.45%; in experiment [2] it was -10.9%; in experiment [3] it was 11.6%; in experiment [4] it was 2.25%; in experiment [5], 24.1%; in experiment [6] it was 9.25%.
`COC(OC)C(C)=O`: the growth inhibition in experiment [1] is -13.1%; in experiment [2], -19.8%; in experiment [3], -18.9%; in experiment [4], -16.9%; in experiment [5], -15.5%; in experiment [6], 5.35%.
With `COC(=O)C1CCOC(C)N1C(=O)OC(C)(C)C` (stereo not given), the growth inhibition in experiment [1] was 2.9%; in experiment [2] it was 0.75%; in experiment [3], 6.4%; in experiment [4], 11%; in experiment [5] it was 13.2%; in experiment [6] it was -34.5%.
As to `CC1=NN(C(=O)c2ccc(Cl)cc2)C(=O)/C1=C/c1cccc([N+](=O)[O-])c1`, the growth inhibition in experiment [1] was -16.7%; in experiment [2], -26.2%; in experiment [3], -44.9%; in experiment [4], -10.6%; in experiment [5], -15.9%; in experiment [6] it was -28.4%.
Turning to `CCC(C)C/C(C)=N/Nc1ccc([N+](=O)[O-])cc1[N+](=O)[O-]` (stereo not given), the growth inhibition in experiment [1] is -0.4%; in experiment [2], 7.85%; in experiment [3] it was 0.65%; in experiment [4] it was -16.4%; in experiment [5], 12.7%; in experiment [6], -6.25%.
Take `CCCCCCCCCCCCCC(=O)OCCC(C)C`: the growth inhibition in experiment [1] is -5.85%; in experiment [2] it was 0.25%; in experiment [3] it was 7.25%; in experiment [4], -18.9%; in experiment [5] it was 3.4%; in experiment [6] it was -7.3%.
Take `O=C(C[n+]1ccccc1)c1ccc(O)c(I)c1`: the growth inhibition in experiment [1] was -5.4%; in experiment [2], 7.65%; in experiment [3], 21.9%; in experiment [4], 21.7%; in experiment [5], 0.35%; in experiment [6], 7.4%.

(Values after PubChem BioAssay (NCI).)
